For the first experiment, the target named is SF3B2 (UniProt Q13435). The note with it: DSSO, in cells.
Chain of ANXA4, P09525 (P09525 whole entry): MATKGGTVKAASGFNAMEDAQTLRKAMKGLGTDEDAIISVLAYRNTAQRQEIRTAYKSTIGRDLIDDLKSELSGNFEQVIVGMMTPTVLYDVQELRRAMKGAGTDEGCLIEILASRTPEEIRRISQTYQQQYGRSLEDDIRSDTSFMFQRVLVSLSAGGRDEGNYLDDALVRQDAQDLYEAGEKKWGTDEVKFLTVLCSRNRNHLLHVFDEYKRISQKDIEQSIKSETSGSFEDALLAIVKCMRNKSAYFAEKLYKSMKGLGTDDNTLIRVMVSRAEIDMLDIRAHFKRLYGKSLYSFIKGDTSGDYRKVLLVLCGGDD
Chain of HTATSF1, O43719 (O43719 whole entry): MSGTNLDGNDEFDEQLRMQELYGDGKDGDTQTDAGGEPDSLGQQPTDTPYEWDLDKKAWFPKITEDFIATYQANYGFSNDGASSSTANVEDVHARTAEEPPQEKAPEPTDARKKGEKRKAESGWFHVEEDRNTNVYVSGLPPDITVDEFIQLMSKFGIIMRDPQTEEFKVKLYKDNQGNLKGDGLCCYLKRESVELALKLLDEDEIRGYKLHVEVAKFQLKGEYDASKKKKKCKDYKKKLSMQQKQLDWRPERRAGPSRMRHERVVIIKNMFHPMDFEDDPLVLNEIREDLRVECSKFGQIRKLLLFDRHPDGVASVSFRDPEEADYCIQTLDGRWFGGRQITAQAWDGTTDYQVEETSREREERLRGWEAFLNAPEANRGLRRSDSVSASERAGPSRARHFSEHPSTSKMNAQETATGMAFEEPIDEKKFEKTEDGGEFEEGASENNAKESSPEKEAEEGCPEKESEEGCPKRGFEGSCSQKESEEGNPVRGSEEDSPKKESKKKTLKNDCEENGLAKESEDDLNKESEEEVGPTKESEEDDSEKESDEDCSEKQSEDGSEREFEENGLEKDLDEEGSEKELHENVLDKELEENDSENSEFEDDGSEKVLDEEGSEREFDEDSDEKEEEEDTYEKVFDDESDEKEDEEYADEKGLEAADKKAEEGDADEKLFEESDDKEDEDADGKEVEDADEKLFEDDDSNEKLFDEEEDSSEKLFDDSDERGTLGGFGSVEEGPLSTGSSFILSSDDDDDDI
Chain of SNRPE, P62304 (P62304 whole entry): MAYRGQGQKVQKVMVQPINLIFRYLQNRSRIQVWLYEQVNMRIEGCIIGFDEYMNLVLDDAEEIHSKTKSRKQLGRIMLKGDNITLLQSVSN
Chain of CANX, P27824 (P27824 whole entry): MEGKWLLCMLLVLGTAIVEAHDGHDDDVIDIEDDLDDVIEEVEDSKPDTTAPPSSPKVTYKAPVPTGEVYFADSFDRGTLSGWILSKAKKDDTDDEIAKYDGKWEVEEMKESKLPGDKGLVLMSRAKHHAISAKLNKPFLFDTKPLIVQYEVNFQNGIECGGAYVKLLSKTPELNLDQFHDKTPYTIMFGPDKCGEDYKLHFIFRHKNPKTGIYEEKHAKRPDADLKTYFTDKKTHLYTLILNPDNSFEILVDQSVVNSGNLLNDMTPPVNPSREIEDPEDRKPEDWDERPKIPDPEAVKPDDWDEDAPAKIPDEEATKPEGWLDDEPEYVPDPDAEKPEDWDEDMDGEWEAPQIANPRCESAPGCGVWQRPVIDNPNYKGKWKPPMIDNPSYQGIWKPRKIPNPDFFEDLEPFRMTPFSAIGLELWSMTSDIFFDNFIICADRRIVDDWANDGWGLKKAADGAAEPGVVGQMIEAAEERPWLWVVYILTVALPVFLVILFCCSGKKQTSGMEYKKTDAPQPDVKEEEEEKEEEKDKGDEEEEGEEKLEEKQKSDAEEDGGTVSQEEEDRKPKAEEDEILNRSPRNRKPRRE
Chain of TMEM43, Q9BTV4 (Q9BTV4 whole entry): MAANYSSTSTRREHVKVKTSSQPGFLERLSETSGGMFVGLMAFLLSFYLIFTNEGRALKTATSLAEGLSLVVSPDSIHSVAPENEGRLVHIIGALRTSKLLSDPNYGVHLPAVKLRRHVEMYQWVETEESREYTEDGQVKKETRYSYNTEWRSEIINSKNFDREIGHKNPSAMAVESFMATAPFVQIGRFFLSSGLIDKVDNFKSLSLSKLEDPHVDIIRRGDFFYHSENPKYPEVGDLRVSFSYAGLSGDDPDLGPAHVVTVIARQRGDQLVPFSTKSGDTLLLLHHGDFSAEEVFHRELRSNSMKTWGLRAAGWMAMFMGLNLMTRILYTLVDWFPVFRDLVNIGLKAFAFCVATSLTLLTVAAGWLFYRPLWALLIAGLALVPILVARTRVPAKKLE
Chain of ANXA3, P12429 (P12429 whole entry): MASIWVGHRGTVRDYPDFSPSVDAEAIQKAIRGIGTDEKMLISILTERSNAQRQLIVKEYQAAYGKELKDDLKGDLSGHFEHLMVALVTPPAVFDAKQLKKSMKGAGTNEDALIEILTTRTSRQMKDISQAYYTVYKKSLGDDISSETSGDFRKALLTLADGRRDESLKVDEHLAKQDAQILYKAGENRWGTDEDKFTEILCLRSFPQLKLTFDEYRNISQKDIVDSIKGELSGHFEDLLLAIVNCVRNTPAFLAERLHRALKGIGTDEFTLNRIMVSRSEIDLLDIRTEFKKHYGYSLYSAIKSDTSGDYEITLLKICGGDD
As to SNRPA1, P09661, the cross-linked residues entry is listed as “K172 - S319”.

In the case of SNRPB, P14678, the cross-linked residues result is on record as “K57 - S319”.

Turning to HTATSF1, O43719, the cross-linked residues result is recorded as “K217 - K543”.

Turning to SNRPE, P62304, the cross-linked residues result is recorded as “K12 - K352”.

In another experiment the target is TMEM109 (UniProt Q9BVC6). To be noted: DSSO, in cells.
Chain of TMEM109 (Q9BVC6 whole entry): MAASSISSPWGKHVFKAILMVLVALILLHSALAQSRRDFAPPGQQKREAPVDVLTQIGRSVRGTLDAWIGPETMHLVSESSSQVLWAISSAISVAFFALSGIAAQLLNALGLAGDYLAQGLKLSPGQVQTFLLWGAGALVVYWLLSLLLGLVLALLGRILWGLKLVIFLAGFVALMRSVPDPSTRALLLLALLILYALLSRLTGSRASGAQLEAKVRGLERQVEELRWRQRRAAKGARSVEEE
Regarding ANXA4, P09525, the cross-linked residues result is recorded as “K57 - K215”.

As for TMEM43, Q9BTV4, the cross-linked residues entry is listed as “K18 - K215”.

For ANXA3, P12429, the cross-linked residues result is listed as “K263 - K215”.

On to CANX, P27824, for which the cross-linked residues result was “K516 - K215”.

The values are drawn from publication PMC13423814.
